# Results published in ChEMBL document CHEMBL3433997, “St. Jude Leishmania screening dataset” (2016).
# What was measured:
# Type in all cases: functional
# [1] = target: Solute carrier family 2, facilitated glucose transporter member 1 (Homo sapiens) (UniProt P11166); experiment: ST_JUDE_LEISH: Cytotoxicity at 2uM final concentration against transgenic Leishmania Mexicana promastigotes LmGLUT1 that are glucose transport deficient and complemented with the human glucose transporter GLUT1. Activity is measured by DNA content using SYBR green in vitro
# [2] = target: Hexose transporter 1 (Plasmodium falciparum) (UniProt O97467); experiment: ST_JUDE_LEISH: Cytotoxicity at 2uM final concentration against transgenic Leishmania Mexicana promastigotes LmPfHT that are glucose transport deficient and complemented with the Plasmodium falciparum hexose transporter. Activity is measured by DNA content using SYBR green in vitro
# [3] = target: Glucose transporter (Leishmania mexicana) (UniProt O61059); experiment: ST_JUDE_LEISH: Cytotoxicity at 2uM final concentration against transgenic Leishmania Mexicana promastigotes LmGT2 that are glucose transport deficient and complemented with the L. Mexicana glucose transporter 2. Activity is measured by DNA content using SYBR green in vitro
# Solute carrier family 2, facilitated glucose transporter member 1 (Homo sapiens), sequence (P11166 whole entry): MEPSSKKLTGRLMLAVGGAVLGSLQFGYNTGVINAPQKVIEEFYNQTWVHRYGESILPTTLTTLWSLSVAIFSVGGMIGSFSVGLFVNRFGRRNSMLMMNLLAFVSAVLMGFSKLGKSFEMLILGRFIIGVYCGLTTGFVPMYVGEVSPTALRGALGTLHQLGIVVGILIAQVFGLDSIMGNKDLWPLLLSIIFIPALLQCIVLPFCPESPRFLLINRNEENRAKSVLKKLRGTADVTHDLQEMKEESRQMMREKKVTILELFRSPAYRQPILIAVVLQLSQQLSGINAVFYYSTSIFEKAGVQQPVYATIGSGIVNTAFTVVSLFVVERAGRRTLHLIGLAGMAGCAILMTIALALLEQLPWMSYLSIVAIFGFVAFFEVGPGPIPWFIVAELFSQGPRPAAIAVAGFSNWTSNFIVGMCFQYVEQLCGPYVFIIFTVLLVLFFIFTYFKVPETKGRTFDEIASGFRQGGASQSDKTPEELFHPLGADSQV
SMILES,inhibition [1] [%],inhibition [2] [%],inhibition [3] [%]
COc1ccc(CCC(C)N2CC(N)C(c3cn(C)c4cnccc34)C2)cc1 (stereo unspecified),9.7,9.62,7.69
Cc1ccc2c(=O)cc(CCc3cccc(F)c3F)n(CC(=O)N(Cc3ccc(-c4ccc(C(F)(F)F)cc4)cc3)C3CCN(C(C)C)CC3)c2n1,-2.51,-0.71,-1.8
Cc1ccc(N2C(N)=NC(N)=NC2c2ccccc2)cc1 (stereo unspecified),2.79,2.24,2.13
O=C(Nc1ccc(Cl)cc1)c1ccc(CN2CCCN(Cc3cccc(O)c3)CC2)cc1,1.65,1.35,2.47
Cc1cc(NC(=O)Nc2ccc3nc(C)oc3c2)c2cc(Cl)ccc2n1,3.48,2.12,1.38
O=C(Nc1ccc(-c2cccc(-c3nc4ccccc4[nH]3)c2)cc1)NC1CC1c1ccccc1 (stereo unspecified),1.87,1.77,-0.17
CCOc1ccc2nc(NC(=O)c3csnn3)sc2c1,4.69,3.55,-1.06
COc1ccc(C(=O)Nc2ccc(Nc3nc(C)cc(N(C)C)n3)cc2)c(OC)c1,5.81,6.65,5.62
CCN(CC)CCN(Cc1ccc(-c2ccc(C(F)(F)F)cc2)cc1)C(=O)Cn1c(CCc2cccc(F)c2F)cc(=O)c2c1CCCC2,11.6,12.3,9.85
Cc1cc(N/N=C/c2cccc([N+](=O)[O-])c2)c2cc(F)ccc2n1,2.55,1.82,0.14
CN(CCN1CCC(c2c[nH]c3ccccc23)CC1)c1ccc(-c2nc3cc(Cl)c(Cl)cc3[nH]2)cc1,2.04,0.16,0.74
Cc1cc(C(=O)Nc2ccc3c(ccn3C3CCCN(Cc4ccc(C(F)(F)F)cc4F)CC3)c2)no1 (stereo unspecified),-0.37,0.5,-0.5
Cc1cnc(C(=O)Nc2cccc(-c3cccc(-c4nc5cccc(C)c5[nH]4)c3)c2)cn1,4.11,2.89,0.5
CC(Cc1ccc(C(=O)OC(c2ccccc2)c2ccccc2)cc1)NCC(O)c1ccccc1 (stereo unspecified),0.9,0.98,-0.61
CC(Cc1ccc(NC(=O)c2ccc(CC(C)NCc3ccc(Cl)c(Cl)c3)cc2)cc1)NCCc1cccc(Cl)c1 (stereo unspecified),1.59,-0.71,-0.17
Cc1ccc(-n2nc3ccc(NC(=O)c4ccc([N+](=O)[O-])o4)cc3n2)cc1C,60.8,82.4,40.3

SMILES,inhibition [1] [%],inhibition [2] [%],inhibition [3] [%]
O=C(/C=C/c1ccc(Cl)c(Cl)c1)NC1CCN(CCNC(=O)c2cccc(Cl)c2)CC1,4.41,3.11,2.53
O=C(NC1CC1c1ccccc1)N(CCCn1ccnc1)Cc1csc(-c2ccc(CNCc3ccccc3)cc2)n1 (stereo unspecified),1.52,1,3.57
COc1cccc(NC(=O)Nc2cc(-c3ccc4[nH]ncc4c3)cc3c2CNC3=O)c1,2.19,2.02,1.68
COc1ccc(-n2cc(C(=O)c3cc(Br)ccc3O)cc(C#N)c2=O)cc1Cl,3.4,1.9,0.95
CCN1CCN(c2cc(C)c3cc(NC(=O)c4cccc(OC)c4)ccc3n2)CC1,15.2,15.3,13.7
CS(=O)(=O)c1ccc(-c2cnc(N)c(-c3cccc(O)c3)c2)cc1,6.6,6.49,6.07
Nc1nccc(-c2ccc3c(/C=C/c4ccccc4)cnc(N)c3c2)n1,18.2,24.5,0.5
N#Cc1ccc(N[C@@H](CC2CCCCC2)C(=O)NCc2cc(F)c(F)cc2F)c2ccccc12,13,14.1,12
COc1ccc(-c2cccc(NC(=O)c3cccs3)c2)cc1CN1CCCN(C)CC1,0.38,0.37,-1.25
COc1cc(Cc2cnc(N)nc2N)cc(OCCCCCCC(=O)O)c1OC,0.12,-0.55,-0.96
O=C(/C=C/c1ccc(Cl)c(Cl)c1)NCCCCCN1CCCN(C(=O)Nc2cc(F)cc(F)c2)CC1,9.22,8.04,8.86
CCOc1ccc2ccccc2c1C(=O)Nc1cc(C)nn1-c1nc(C)cc(=O)[nH]1,49.6,44.4,20.4
COc1ccc(Nc2nccc(-c3ccc4ccnc(NCCCCN)c4c3)n2)cc1,-0.78,-1.84,-4.14
COc1cc(N(Cc2ccc(F)cc2)C(=O)c2ccc(-c3ccccc3)cc2)ccc1OCCN1CCCC1,9.7,5.41,7.12
CCc1ccc(C2CCN(CCCCNC(=O)c3ccc(NC(=O)c4ccc(Cl)cc4)cc3)CC2)cc1,-0.05,0.38,0.05
O=C(c1cccs1)N1N=C(c2cccs2)CC1c1cccc([N+](=O)[O-])c1 (stereo unspecified),8.21,5.4,7.21
